# Laboratory results taken from PubChem BioAssay.
# Active and inactive are the calls of the source.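 Rule for the calls, unless noted: active = fluorescence slope after compound addition differing from the mean of all screened samples at 99.7% confidence, in either direction; inactive = the rest.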
# Columns and labels:
# [1] = inhibitors of TNFa-induced NFkB p65 translocation, primary screen, imaging, HUVEC, MLSMR starter and 10KST1 sets (AID 438;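 active = inhibition above 20% together with a positive visual image hit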;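 note: compound added about 3h40 before a 20 min TNFalpha stimulation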;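 for inhibition: signal is the nuclear over cytoplasmic p65 intensity ratio per well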); details: HUVEC TNFa-induced p65 nuclear translocation; cell count: measured here: nuclei count (cytotoxicity indicator), at 2.08 µM; inhibition: at 2 µM, stronger effect = higher value, 0% TNFa-plus-vehicle, 100% no-TNFa wells
# [2] = inhibitors of mutant huntingtin aggregation, primary screen, imaging, exon1htt(103Q)mCFP cells, high-content imaging (AID 483;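 active = visual image review flags a hit and inhibition of aggregation exceeds 20%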;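 note: compound exposure lasted 3 days before fixation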;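 for nuclei count: percent of the per-plate median nuclei count of sample wells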); details: exon1htt(103Q)mCFP cell line, aggregate imaging, at 2 µM; inhibition of aggregation: stronger effect = higher value; nuclei count: measured here: cell count, toxicity
# [3] = inhibitors of E-selectin induction by TNFa, primary screen, imaging, HUVEC, immunofluorescence, MLSMR starter and 10KST1 sets (AID 487;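 active = visually confirmed hit in the image check and inhibition above 20%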;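 for inhibition: signal is fraction of cell area covered by stained E-selectin grains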;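 for nuclei count: 100% = median nuclei count of all wells on the same plate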); details: HUVEC TNFalpha-induced E-selectin immunofluorescence imaging, at 2 µM; inhibition: stronger effect = higher value; nuclei count: measured here: cell number, toxicity
# [4] = target: Voltage-gated potassium channel subunit beta-2 (Rattus norvegicus) (UniProt P62483); experiment: KvBeta enzyme negative modulators, primary screen, biochemical, NADPH fluorescence (AID 622;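 active = fluorescence slope higher than the sample average by over 3 SD, cut at about -0.22 in these data, passing the limit was not always enough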;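 note: slope of raw intensity against log time taken from 70 to 1610 s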); details: recombinant KvBeta, 4-cyanobenzaldehyde reduction, at 10 µM, stronger effect = higher value
# Chain of Voltage-gated potassium channel subunit beta-2 (Rattus norvegicus) (P62483 whole entry, looked up): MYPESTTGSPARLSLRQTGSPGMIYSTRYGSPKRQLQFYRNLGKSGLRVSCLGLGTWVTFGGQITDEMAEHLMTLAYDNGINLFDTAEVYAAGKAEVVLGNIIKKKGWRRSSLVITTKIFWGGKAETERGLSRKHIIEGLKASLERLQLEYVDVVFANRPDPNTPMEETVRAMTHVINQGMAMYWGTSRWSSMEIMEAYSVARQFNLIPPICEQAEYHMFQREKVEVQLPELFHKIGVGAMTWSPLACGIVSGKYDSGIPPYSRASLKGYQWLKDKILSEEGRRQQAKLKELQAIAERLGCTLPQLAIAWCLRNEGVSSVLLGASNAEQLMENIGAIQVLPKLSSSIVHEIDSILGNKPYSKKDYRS
# [5] = target: Voltage-gated potassium channel subunit beta-2 (Rattus norvegicus) (UniProt P62483); experiment: KvBeta positive modulators, primary screen, biochemical, NADPH fluorescence (AID 623;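 active = NADPH fluorescence slope more negative than the mean of all samples by about 3 SD, 99.7% confidence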;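 note: fluorescence intensity change per second fitted from 20 to 320 s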); details: Recombinant KvBeta, NADPH fluorescence decrease slope, 10 min; at 10 µM; stronger effect = lower value
# [6] = target: Alpha-2C adrenergic receptor (Homo sapiens) (UniProt P18825); experiment: modulators of alpha2C/GIRK thallium flux, primary screen, cell-based, HEK293 alpha2C/GIRK1/2 (AID 624); details: thallium flux BTC fluorescence, at 10 µM, actives lie on both sides;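 note: slope of fluorescence ratio to pre-addition baseline per second over 15 to 24 s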
# Chain of Alpha-2C adrenergic receptor (Homo sapiens) (P18825 whole entry, looked up): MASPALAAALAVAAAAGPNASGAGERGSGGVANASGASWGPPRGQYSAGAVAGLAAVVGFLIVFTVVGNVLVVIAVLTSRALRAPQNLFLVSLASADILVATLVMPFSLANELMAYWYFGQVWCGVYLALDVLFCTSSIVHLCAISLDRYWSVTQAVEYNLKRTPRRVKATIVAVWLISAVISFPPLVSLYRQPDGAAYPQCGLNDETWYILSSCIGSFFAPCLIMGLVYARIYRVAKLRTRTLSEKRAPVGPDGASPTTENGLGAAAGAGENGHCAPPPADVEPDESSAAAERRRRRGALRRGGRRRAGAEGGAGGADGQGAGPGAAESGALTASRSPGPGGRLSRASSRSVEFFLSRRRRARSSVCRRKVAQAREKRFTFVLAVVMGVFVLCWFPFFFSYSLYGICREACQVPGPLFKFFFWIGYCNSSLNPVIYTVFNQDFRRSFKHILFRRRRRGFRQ
# [7] = inhibitors of Sendai virus-induced IRF3 signaling, primary screen, TLR/RLR signaling modifier project, cell-based, Sendai virus stimulus, luciferase, 10K MLSCN set (AID 602276;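 active = inhibition at or above 50% at 10 µM; inactive = inhibition below 50%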;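 note: firefly luciferase from ISG56 promoter only with Renilla not read in this screen; 0% = Sendai virus plus DMSO and 100% = medium plus DMSO without virus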); details: HEK293 RL24 IRF3 luciferase reporter, at 10 µM, stronger effect = higher value
# [8] = inhibitors of poly I:C-induced TLR3 signaling, primary screen, cell-based, poly I:C stimulus, luciferase, 10K MLSCN set (AID 602277;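 active = inhibition of the reporter signal at or above 50%; inactive = inhibition below 50%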); details: HEK293-TLR3 RL24 IRF3 luciferase reporter, at 10 µM, stronger effect = higher value
SMILES,cell count [1],inhibition [1],inhibition of aggregation [2],nuclei count [2],inhibition [3],nuclei count [3],fluorescence slope [4],NADPH fluorescence slope [5],slope [6],inhibition [7],inhibition [8]
Cc1ccc(NC(=O)c2ccco2)cc1NC(=O)CSc1nnc(-c2cccs2)n1C,379,-5.5% (inactive),16.8% (inactive),89.1%,24.1% (inactive),98.1%,-0.394 (inactive),-5.8e-05 (inactive),0.00449 (inactive),10.8% (inactive),14.1% (inactive)
COc1cccc(NC(=O)N2CCN(c3cccc(C)c3C)CC2)c1,647,-5.2% (inactive),-12.7% (inactive),75.8%,-139% (inactive),93.3%,-0.455 (inactive),-4.9e-05 (inactive),0.00389 (inactive),-24.5% (inactive),-55.2% (inactive)
Cc1oc(C(=O)O)cc1CSCc1cc(C(=O)O)c(C)o1,403,-9.3% (inactive),-21.1% (inactive),102%,-15.5% (inactive),118%,-0.508 (inactive),3.2e-05 (inactive),0.00721 (inactive),-20.7% (inactive),-5.67% (inactive)
Nc1c(C(=O)NCCN2CCOCC2)c2nc3ccccc3nc2n1-c1ccc2c(c1)OCO2,337,-8.4% (inactive),-2.4% (inactive),96.7%,-53.1% (inactive),74%,-0.348 (inactive),-6.2e-05 (inactive),0.00388 (inactive),11.3% (inactive),16.5% (inactive)
O=C(Nc1ccc2c(c1)OCO2)c1ccc(CN2CCOCC2)cc1,361,-5.1% (inactive),-32% (inactive),110%,-117% (inactive),122%,-0.491 (inactive),-3.3e-05 (inactive),0.00498 (inactive),-25.7% (inactive),-76.1% (inactive)
COc1ccc(CCn2c(-c3ccco3)nc3nc4ccccc4nc32)cc1,806,-5.6% (inactive),-7.3% (inactive),101%,-25.4% (inactive),115%,-0.445 (inactive),-3.4e-05 (inactive),0.00679 (inactive),18.8% (inactive),-6.71% (inactive)
CCOC(=O)Cn1c2c(c(=N)c3ccccc31)CCC2,565,-7.1% (inactive),-0.7% (inactive),106%,2% (inactive),103%,-0.623 (inactive),-3.1e-05 (inactive),0.00442 (inactive),16% (inactive),20.3% (inactive)
COc1ccc(CN(Cc2nc3ccccc3c(=O)[nH]2)C(=O)NC2CCCCC2)cc1,389,-8.4% (inactive),4.6% (inactive),100%,-95.3% (inactive),84.3%,-0.359 (inactive),-2.1e-05 (inactive),0.00294 (inactive),15.1% (inactive),29.3% (inactive)
N#CCC(=O)N1CCn2c1nc1ccccc12,301,-3.4% (inactive),-20.8% (inactive),94.4%,-16.4% (inactive),101%,-0.492 (inactive),-3.8e-05 (inactive),0.00588 (inactive),11.2% (inactive),24.2% (inactive)
CCS(=O)(=O)NCCc1cc2c(OC)ccc(OC)c2[nH]c1=O,349,-15.2% (inactive),12.1% (inactive),83.7%,38.9% (inactive),95.1%,-0.488 (inactive),-3.1e-05 (inactive),0.00489 (inactive),16.6% (inactive),26.4% (inactive)
COc1cccc(C(=O)Nc2ncc3c(n2)CC(C)CC3=O)c1 (centres undefined),390,2.5% (inactive),3% (inactive),95.8%,-0.5% (inactive),88.1%,-0.592 (inactive),-5.1e-05 (inactive),0.00534 (inactive),-6.66% (inactive),-7.05% (inactive)
Nc1nnc(SCc2cc3c(cc2Cl)OCO3)s1,379,7.6% (inactive),-3.1% (inactive),110%,-30.6% (inactive),111%,-0.477 (inactive),-6.6e-05 (inactive),0.00689 (inactive),0.13% (inactive),9.87% (inactive)
CC(C)CCNC(=O)C(c1cccs1)N(CC1CCCO1)C(=O)Cn1nnc2ccccc21 (centres undefined),642,8.8% (inactive),3.2% (inactive),85.4%,-132% (inactive),97.1%,-0.451 (inactive),-5.1e-05 (inactive),0.00299 (inactive),10.3% (inactive),35.6% (inactive)
Cc1ccc(C(=O)CC2(O)C(=O)N(CN3CCOCC3)c3ccccc32)cc1 (centres undefined),396,-8.1% (inactive),-5.7% (inactive),103%,-52.9% (inactive),99.1%,-0.367 (inactive),8.1e-06 (inactive),0.00346 (inactive),-4.62% (inactive),5.37% (inactive)
